HT1080-NT tox – kills 2HG-producing HT-1080-NT fibrosarcoma cells | HT-1080-NT fibrosarcoma viability, CellTiter-Glo ATP luminescence, 48 h | Potency, µM (doses to about 46.1 µM), for inactives: at the top dose activity, negative = less viability, actives largely listed as cytotoxic | 360,000 tested, 1.6% active;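 further: NT is the 2HG producing partner of a matched IDH1 knockdown line; 0% = DMSO-treated cells and -100% = media-only wells without cells; nearly all actives have a fitted effect of over 55% in size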
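Luminescent CellTiter-Glo readout after 48 hours of compound exposure at 37 degrees C defined viability of HT-1080-NT cells. Activity was normalized to DMSO wells and cell-free media wells; concentration-response curves were fitted and assigned curve classes.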
KB-V1 MDR tox – kills drug-selected multidrug resistant KB-V1 cells; Potency, µM (highest dose often 46.1 µM), actives largely listed as cytotoxic; KB-V1 MDR cells viability, CellTiter-Glo, 72 h; AID 1347076; 400,000 tested, 3.4% active; further: on the % scale 0 is the no-effect control and ±100 the full control effect; nearly all actives have a fitted effect of over 60% in size
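Drug-selected KB-V1 cells, grown in DMEM lacking phenol red with 10% FBS, receive compound titrations; after three days at 37 degrees C, surviving cell ATP is quantified by CellTiter-Glo luminescence and responses normalized and curve-fitted.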
SW480 rerep – induces DNA re-replication in SW480 colon adenocarcinoma cells. Potency, µM (top dose mostly 46.1 µM), for the others: at the top dose re-replication activation, hits mostly activators. SW480 DNA re-replication, Hoechst DNA content imaging, 48 h. 340,000 tested, 1.8% active. AID 624297; further: % of control where 0% means no effect; nearly all actives have a fitted effect of over 55% in size
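Quantitative HTS format with DMSO vehicle controls; 48 hr drug incubation at 37 C, then 40 min Hoechst staining and scanning imager measurement at 405 nm excitation.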
MCF10A rereplic – induces DNA re-replication in MCF 10a normal breast cells; 350,000 tested, 2.9% active; MCF 10A DNA re-replication, Hoechst nuclear intensity, 48 h; Potency, µM (top dose mostly 46.1 µM), inactives show at the highest dose activity, positive = re-replication, hits mostly activators; further: % of control where 0% means no effect; nearly all actives have a fitted effect of over 50% in size
KB-3-1 tox – KB-3-1 parental cell cytotoxicity. AID 1347075. KB-3-1 viability, CellTiter-Glo ATP luminescence, 72 h. Potency, µM (series often up to 46.1 µM), most hits filed as cytotoxic. 400,000 tested, 1.4% active; further: on the % scale 0 is the no-effect control and ±100 the full control effect; nearly all actives have a fitted effect of over 60% in size
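Here the drug-naive KB-3-1 line serves as comparator for MDR sub-line selectivity; cells received compound titrations, 72 h at 37 °C, then CellTiter-Glo readout.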
HT1080 IDH1KD tx – kills HT-1080 cells with IDH1 knockdown | Potency, µM (doses to about 46.1 µM), without a hit: top-dose activity, negative = toxicity, most hits filed as cytotoxic | HT-1080 IDH1 knockdown viability, ATP luminescence, 48 h | 360,000 tested, 2% active;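 further: 0% = DMSO wells and -100% = cell-free medium wells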
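In this qHTS, HT-1080 cells depleted of IDH1 are exposed for 48 h at 37 °C to compound titrations. Toxicity is scored from CellTiter-Glo luminescence, with DMSO as full viability and medium alone as none.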
* hit, by the source's call; i = inactive; ? = inconclusive; / = no result shown; [ ] = remark or other dose. The list is not random: actives were taken first. Their share in the collection is about 7.9%. The call rests on the fitted dose curve; in most records, active means well fitted curve in the direction sought with a large enough effect; inconclusive means small, poorly fitted or top-dose-only effect, or another doubt; inactive means no such curve, though single readings can be large; an effect the other way counts as inactive or inconclusive. Potency means the concentration at half of the fitted maximal effect.

SMILES | HT1080-NT tox | KB-V1 MDR tox | SW480 rerep | MCF10A rereplic | KB-3-1 tox | HT1080 IDH1KD tx
Cc1csc(C)[n+]1CCC1CCCCC1 | / | i | / | / | ? | /
COc1ccc(CNC(=O)CN(C)S(=O)(=O)c2ccc3c(c2)OCCO3)cc1OC | 10.4% | i | -5.3% | ? | i | -1.3%
CC(C1=C(CCN(C)C)Cc2ccccc21)c1ccccn1 (stereo not given) | -1.1% | 16.4µM* | -0.4% | -1.9% | i | -1.8%
S=C(NCc1ccco1)N1CCN(c2ccccc2Cl)CC1 | 9.0% | ? | 3.4%[1.84 µM] | 14.7% | i | 7.6%
CC(=O)OCC(=O)[C@@]1(O)CCC2C3CCC4=CC(=O)CC[C@]4(C)C3=CC[C@@]21C (stereo not given in full) | / | / | -4.4% | -2.7% | / | /
CCCCNc1c(-c2cccc(-c3cc(C(C)=O)cs3)c2)nc2ccc(C)cn12 | 20.6µM* | 20.6µM* | ? | ? | ? | ?
CSc1ncnc2c1ncn2CCCN1CCN(Cc2c(C)cc(C)cc2C)CC1 | -16.4% | ? | / | / | i | -13.7%
COc1ccc(Cn2ccc3nc(C)c(C(=O)NCc4ccc(C)cc4)cc3c2=O)cc1 | / | i | / | / | 5.17µM* | /
COc1cc2nc(NC3CCN(C)CC3)nc(N3CCCN(C)CC3)c2cc1OC | 9.0% | / | / | / | / | -3.4%
CN(C)/C=C/C(=O)c1cnc2n(c1=O)CCS2 | 7.7% | i | -5.2% | -16.5% | i | 6.9%
CC(/C=N/NC(=O)c1nnn(-c2nonc2N)c1CN1CCCCC1)=C\c1ccccc1 | ? | i | ? | 7.31µM* | ? | ?
OC(CNCC1CCCO1)Cn1c2ccc(Cl)cc2c2cc(Cl)ccc21 (stereo not given) | 25.9µM* | ? | 19.0% | ? | ? | ?
Cc1cccc(NC(=O)c2cc(-c3ccccn3)nc3ccccc23)c1C | ? | 10.3µM* | 16.2% | ? | ? | -20.7%
CCCCOCCCNC(=O)C[C@@H]1C[C@@]2(C(=O)OCC)CCC=C2N(Cc2ccccc2)C1=O | 12.7% | ? | / | / | i | 17.0%
C=CCn1c(C)cc(C(=O)CSc2nnc(Cc3ccccc3)o2)c1C | 19.0% | i | 9.5% | 22.9% | i | 17.7%
Cc1ccc(CCNC(=O)C2CCCN(S(=O)(=O)c3ccc4c(c3)oc(=O)n4C)C2)cc1 (stereo not given) | / | i | / | / | i | /
CC(C)Nc1nc(Nc2ccccc2Cl)c2sccc2n1 | -25.2% | ? | / | / | i | 0.0%
O=C(CC(=O)NC1CCCCC1)N/N=C/c1ccc(Cl)cc1 | -3.8% | i | -3.9% | -19.2% | i | -2.1%
COc1ccccc1N1CCN(CCCCCCOc2ccc(F)cc2)CC1 | -15.5% | 3.66µM* | ? | ? | ? | 4.3%
COC(=O)c1cc(-c2ccc(Br)cc2)c2c(=O)[nH]c(=O)n(C)c2n1 | -3.4% | i | 0.2% | -0.7% | i | -20.2%
COc1cccc(NC(=O)Cn2c(=O)ccc3cc(S(=O)(=O)N4CCC(C)CC4)ccc32)c1 | / | ? | / | / | i | /
CS/C(N)=N/N=C/c1cc(C)ccc1O | -0.4% | i | 14.6µM* | 0.8% | i | -11.1%
Cc1ccc(C(=O)Nc2ccc(Nc3ccccc3)cc2)cc1C | -29.7% | i | ? | 13.5% | i | ?
CCCCCCCC[n+]1cccc2c3ccccc3ccc21 | 11.6µM* | i | ? | ? | ? | 8.2µM*
COc1cccc(-c2noc(CCCC(=O)NC3CCCC3)n2)c1 | -1.8% | i | 20.6µM* | -1.4% | i | -14.3%
SMILES | HT1080-NT tox | KB-V1 MDR tox | SW480 rerep | MCF10A rereplic | KB-3-1 tox | HT1080 IDH1KD tx
Cc1c(OCC(=O)N2CCC(C(=O)NCCCC(=O)O)CC2)ccc2c1oc(=O)c1ccccc12 | 7.3% | i | -14.4% | 7.6% | i | 8.5%
CCN(CC)S(=O)(=O)c1ccc(N2CCCC2)c(NC(=O)Cc2ccc(OC)cc2)c1 | 0.5% | 23.1µM* | 9.7% | ? | i | 14.1%
CCCOc1ccc(C(=O)CCN2CCN(C(=O)OCC)CC2)cc1 | ? | i | -1.8% | ? | i | ?
CCOc1ncccc1C(=O)NCc1ccc(C)cc1 | 1.0% | 18.4µM* | -82.3% | ? | i | 5.6%
COc1ccc(CNC(=O)C2CCN(S(=O)(=O)c3ccccc3)CC2)cc1 | -0.3% | / | 0.7% | 3.9% | / | -0.4%
Cc1ccccc1C(=O)O/N=C/c1c(N2CCOCC2)n(C)c2ccccc12 | 2.82µM* | ? | ? | ? | ? | 2.51µM*
c1ccc2c(Nc3nc(-c4ccncc4)nc4ccccc34)cccc2c1 | ? | i | 29.1µM* | 23.1µM* | i | ?
Cc1ccc(/C=N/NC(=O)c2nnn(-c3nonc3N)c2CSc2ccccc2)s1 | 10.7% | i | 13µM* | 20.6µM* | i | 27.0%
COc1ccc2c(c1)nc(SCC(=O)c1ccc(Br)s1)n2C | -6.4% | ? | ? | 14.6µM* | i | -22.7%
O=[N+]([O-])/C(=C\Nc1ccc(F)cc1F)S(=O)(=O)c1ccccc1 | 9.1% | i | -5.0% | 23.9% | i | 3.3%
C/C(=N\NC(=O)c1nnn(-c2nonc2N)c1CN1CCCCC1)c1ccccc1O | ? | i | 14.6µM* | 13.4% | ? | ?
O=C(CCC(=O)N1CC2CCCN2c2ccccc21)NCc1cccc(Cl)c1 (stereo not given) | / | i | / | / | i | /
CN(C)CCCN(C(=O)c1cc(Cl)sc1Cl)c1nc2cc3c(cc2s1)OCO3 | ? | ? | 24.0% | ? | i | ?
O=C(N/N=C\c1ccccn1)c1ccccc1O | -2.7% | i | -18.7% | ? | i | ?
CC(C)(C)C(=O)c1cnc(Nc2ccccc2Cl)s1 | -20.1% | i | -6.3%[9.22 µM] | -2.2% | ? | -9.2%
CC(=O)O[C@H]1C(=O)[C@@]2(C)[C@H]([C@H](OC(=O)c3ccccc3)[C@]3(O)C[C@H](OC(=O)[C@H](O)C(NC(=O)c4ccccc4)c4ccccc4)C(C)=C1C3(C)C)[C@]1(OC(C)=O)CO[C@@H]1C[C@@H]2O (stereo not given in full) | ? | ? | 0.0651µM* | ? | 0.0092µM* | 0.0092µM*
CCN(CC(=O)Nc1c(F)cccc1F)C(=O)c1cccc(S(=O)(=O)N2CCCc3ccccc32)c1 | -5.5% | i | -13.6% | 7.9% | ? | -11.6%
C/C(=N\OCC(=O)NC12CC3CC(CC(C3)C1)C2)c1cc2ccccc2o1 | ? | i | ? | 20.6µM* | i | ?
CCCCn1nc(C(=O)Nc2ccccc2N2CCCC2)c2ccccc2c1=O | 1.9% | 3.66µM* | -1.4% | ? | i | -0.5%
Cc1cc(C)cc(Cn2ncc(Cl)c(Cl)c2=O)c1 | -26.7% | 23.1µM* | 3.66µM* | 3.66µM* | ? | 16.4µM*

Source: PubChem BioAssay
